From PubChem BioAssay (NCATS) come the findings set out here.

Holding throughout (test): qHTS profiling for inhibitors of Plasmodium falciparum proliferation (AID 504749); further: nearly all actives have a fitted effect of over 60% in size
Holding throughout (conditions): P. falciparum in erythrocytes, SYBR Green DNA, 72 h; series mostly up to 28.7 µM
On the technique in general: qHTS replaces the single test concentration by a dilution series.

One experiment deals with AA1029. In a few lines:
(§1)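 Each compound contacts P. falciparum-infected red blood cells for 72 h at 37 C; lysis buffer (Tris, EDTA, saponin, Triton X, SYBR Green I) is added and fluorescence measured next morning; values normalized to controls.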

Another experiment deals with AS120. In a few lines: as §1
The test system of another experiment is ATS95. Put shortly: as §1
The next experiment has as its system CP194. In a few lines: as §1
The next experiment relates to CP247. Put shortly:
as §1

The next experiment concerns CP260. In a few lines: as §1
In the next experiment the test system is CP266. In a few lines:
as §1

In the next experiment the test system is CP297. Put shortly:
as §1

The next experiment has as its system DFO2036. Put shortly: as §1
A further experiment relates to DIV14. In a few lines: as §1
A further experiment concerns DIV30. In a few lines: as §1
A further experiment relates to Dd2. In a few lines: as §1
A further experiment concerns GB4. In a few lines:
as §1

The subject of another experiment is ICS. Put shortly: as §1
The subject of the next experiment is P93_24. In a few lines:
as §1

A further experiment relates to P94_40. Put shortly:
as §1

Another experiment deals with PAD. Put shortly: as §1
The test system of the next experiment is PC26. Put shortly: as §1
For the next experiment, the system named is SC27B. In a few lines:
as §1

The test system of another experiment is TAB165. Put shortly: as §1

Structures are written as SMILES. Results filed as inconclusive are left out. The source made the active and inactive calls. The call rests on the fitted dose curve; in most records, active means well fitted inhibition curve with a large enough effect; inconclusive means small, poorly fitted or top-dose-only effect; inactive means flat fitted curve, though single readings scatter.
Potency means the concentration at half of the fitted maximal effect.

Take `OC[C@@H](O)[C@H]1O[C@@H]2OC(C(Cl)(Cl)Cl)O[C@H]2[C@H]1O` (stereo not given in full): the Potency result with AA1029, in the experiment on AS120, in the experiment on ATS95, in the experiment with CP194, in the experiment with CP247 and in the experiment on CP260 was “inactive” each time. Also, the Potency result in the experiment with CP266, in the experiment with CP297, in the experiment on DFO2036, with DIV14, in the experiment with DIV30 and with Dd2 was “inactive” in each case. Further, the Potency result in the experiment on GB4, in the experiment on ICS, with P93_24, in the experiment with P94_40, in the experiment with PAD and in the experiment with PC26 was “inactive” in each case. Besides, the Potency entry in the experiment with SC27B and with TAB165 was “inactive” throughout.
As for `C[C@]12C=CC(=O)C=C1CC[C@@H]1C2CC[C@]2(C)OC(=O)CCC12` (stereo not given in full), the Potency result with AA1029, in the experiment on AS120, in the experiment with ATS95, in the experiment on CP194, in the experiment with CP247 and in the experiment with CP260 was “inactive” throughout. For the same molecule, the Potency result in the experiment with CP266, with CP297, in the experiment with DFO2036, in the experiment on DIV14, in the experiment with DIV30 and with Dd2 was “inactive” each time. For the same molecule, the Potency result with GB4, in the experiment with ICS, with P93_24, in the experiment with P94_40, with PAD and with PC26 was “inactive” in each case. For the same molecule, the Potency entry in the experiment with SC27B and in the experiment with TAB165 was “inactive” throughout.
As for `C[C@@H]1CC[C@H]2[C@@H](C)C(=O)O[C@@H]3OC4(C)CC[C@@H]1C32OO4` (stereo not given in full), the Potency was 11.2 nM (active) in the experiment with AA1029; 7.1 nM (active) in the experiment on AS120; 11.2 nM (active) in the experiment with ATS95; 16.9 nM (active) in the experiment on CP194; 10 nM (active) in the experiment on CP247; 10 nM (active) with CP260. Also, the Potency is 19 nM (active) with CP266; 15.1 nM (active) with CP297; 7.1 nM (active) with DFO2036; 7.6 nM (active) with DIV14; 8.5 nM (active) in the experiment on DIV30; 6.3 nM (active) with Dd2. Also, the Potency in the experiment on GB4 was 6.7 nM (active); with ICS, 2.5 nM (active); with P93_24, 3.5 nM (active); in the experiment with P94_40, 2.8 nM (active); in the experiment on PAD, 7.1 nM (active); in the experiment on PC26, 7.6 nM (active). The values for the Potency in the experiment with SC27B and with TAB165 were 7.1 nM (active) and 3.2 nM (active), respectively.
Consider `CCCCCc1cc(O)c2c(c1)OC(C)(C)C1CC=C(C)CC21` (stereo not given), for which the Potency in the experiment with AA1029 was 2820 nM (active); with AS120, 2240 nM (active); in the experiment with ATS95, 3160 nM (active); in the experiment with CP194, 5360 nM (active); in the experiment on CP247, 5010 nM (active); with CP260, 1780 nM (active). The Potency is 12000 nM (active) in the experiment on CP266; 3160 nM (active) with DFO2036; 1510 nM (active) in the experiment on DIV14; 2390 nM (active) in the experiment on DIV30; 2510 nM (active) in the experiment with Dd2; 1690 nM (active) in the experiment on GB4. Further, the Potency in the experiment with ICS is 891 nM (active); in the experiment on P93_24, 2510 nM (active); in the experiment with P94_40 it was 2510 nM (active); in the experiment with PAD, 1780 nM (active); with PC26, 1900 nM (active); in the experiment with SC27B, 2000 nM (active). Also, the Potency in the experiment on TAB165 is 2000 nM (active).
With `CC1(C)[C@@H](C=C(Cl)Cl)[C@@H]1C(=O)OCc1c(F)c(F)cc(F)c1F`, the Potency entry in the experiment with AA1029, in the experiment on AS120, in the experiment with ATS95, in the experiment with CP194, in the experiment with CP247 and in the experiment on CP260 was “inactive” each time. For the same molecule, the Potency entry in the experiment with CP266, in the experiment on DFO2036, with DIV14, in the experiment on DIV30, in the experiment on Dd2 and with GB4 was “inactive” throughout. The Potency result with ICS, in the experiment on P93_24, with P94_40, in the experiment with PAD, in the experiment with PC26 and with SC27B was “inactive” throughout. The Potency result in the experiment with TAB165 was “inactive”.
Consider `C[C@H](N)Cc1ccccc1`, for which the Potency entry in the experiment with AA1029, with AS120, in the experiment with ATS95, with CP194, in the experiment on CP247 and in the experiment on CP260 was “inactive” in each case. The Potency entry with CP266, in the experiment with CP297, in the experiment with DFO2036, in the experiment with DIV30, with Dd2 and in the experiment on GB4 was “inactive” throughout. In addition, the Potency entry in the experiment on ICS, in the experiment with P93_24, with P94_40, in the experiment with PAD, with PC26 and with SC27B was “inactive” each time. Besides, the Potency entry in the experiment with TAB165 was “inactive”.
As to `Cc1cc(C)cc(C(=O)OC2CC3CCC(C2)N3C)c1` (stereo not given), the Potency entry with AA1029, with AS120, with ATS95, with CP194, in the experiment with CP247 and with CP260 was “inactive” each time. In addition, the Potency entry in the experiment with CP266, in the experiment on CP297, in the experiment with DFO2036, in the experiment on DIV30, in the experiment with GB4 and in the experiment on P93_24 was “inactive” throughout. In addition, the Potency result in the experiment on P94_40, in the experiment with SC27B and in the experiment with TAB165 was “inactive” throughout. The Potency with DIV14 was 7570 nM (active).
On to `CCOC(=O)/C=C(C)/C=C/CC(C)CCCC(C)C` (stereo not given), for which the Potency entry in the experiment on AA1029, in the experiment with AS120, with ATS95, with CP194, in the experiment on CP247 and in the experiment on CP260 was “inactive” throughout. The Potency result in the experiment on CP266, in the experiment with CP297, in the experiment on DFO2036, in the experiment with DIV14, with DIV30 and in the experiment on Dd2 was “inactive” throughout. The Potency result in the experiment on GB4, in the experiment with ICS, in the experiment with P93_24, in the experiment on P94_40, with PAD and in the experiment on PC26 was “inactive” in each case. In addition, the Potency entry in the experiment with SC27B and in the experiment with TAB165 was “inactive” throughout.
Consider `[S]=[Sb][S][Sb]=[S]`, for which the Potency entry with AA1029, in the experiment with AS120, with ATS95, with CP194, in the experiment on CP247 and in the experiment with CP260 was “inactive” each time. Further, the Potency entry with CP266, in the experiment with CP297, with DFO2036, in the experiment with DIV14, in the experiment with DIV30 and in the experiment with Dd2 was “inactive” each time. Moreover, the Potency result in the experiment with GB4, with ICS, with P93_24, with P94_40, in the experiment on PAD and with SC27B was “inactive” throughout. Also, the Potency result in the experiment with TAB165 is “inactive”.
With `CCCCCC(O)C1C(=O)OC(C)C(O)\C=C/C=C\C=C/C=C\C=C(\C)C(O)C(O)C(O)CC(O)CC(O)CC(O)CC(O)CC1O` (stereo not given), the Potency result in the experiment on AA1029, in the experiment on AS120, in the experiment with ATS95, with CP194, in the experiment with CP247 and in the experiment with CP260 was “inactive” each time. The Potency entry in the experiment with CP266, in the experiment with CP297, in the experiment with DFO2036, with DIV14, in the experiment with DIV30 and with Dd2 was “inactive” each time. The Potency result with GB4, in the experiment on ICS, with P93_24, in the experiment with P94_40, with PAD and in the experiment with PC26 was “inactive” throughout. Moreover, the Potency result in the experiment on SC27B and with TAB165 was “inactive” throughout.
For `CCCCCCC(=O)O[C@H]1CC[C@H]2[C@@H]3CCC4CC(=O)C=C(C)[C@]4(C)[C@H]3CC[C@]12C` (stereo not given in full), the Potency result with AA1029, with AS120, in the experiment on ATS95, in the experiment on CP194, in the experiment on CP247 and with CP266 was “inactive” in each case. Besides, the Potency result with CP297, with DFO2036, with DIV14, with DIV30, in the experiment with GB4 and with P93_24 was “inactive” in each case. For the same molecule, the Potency entry in the experiment on P94_40, in the experiment on PAD, in the experiment with PC26, with SC27B and in the experiment with TAB165 was “inactive” each time. For the same molecule, the Potency with ICS is 10000 nM (active).
